Broadly, the AC50 is the midpoint of the concentration-response curve, whichever way the signal moves.

Structures are written as SMILES. Calls of active or inactive are those of the source. Rule for the calls: active = hit-call score of the fitted dose curve at least 0.9, where 1 is the maximum; inactive = score below 0.9.

The experiment in a line: BSK_SAg_SRB: Viability Assessment in the BioMAP Diversity Plus: SAg Assay (AID 2283096).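 Note: cells read one day after compound addition; hits may be either gain or loss of signal compared with DMSO.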 Particulars: primary human HUVEC with PBMC. Here is the method: BSK_SAg is a cell-based, multiplexed-readout assay that uses umbilical vein endothelium and peripheral blood mononuclear cells, a human vascular primary cell co-culture, with measurements taken at 24 hours after chemical dosing in a 96-well plate.BSK_SAg_SRB is an assay component measured in the BSK_SAg assay. It measures protein content, a form of viability reporter, as detected with absorbance signals by Sulforhodamine staining technology.Data from the assay component BSK_SAg_SRB was analyzed into 1 assay endpoint. This assay endpoint, BSK_SAg_SRB, was analyzed with bidirectional fitting relative to DMSO as the negative control and baseline of activity. Using a type of viability reporter, gain or loss-of-signal activity can be used to understand changes in the signaling. Furthermore, this assay endpoint can be referred to as a primary readout, because this assay has produced multiple assay endpoints where this one serves a signaling function. To generalize the intended target to other relatable targets, this assay endpoint is annotated to the cell morphology intended target family, where the subfamily is cell conformation.
The levels of cell surface (or secreted, indicated by the prefix "s") biomarker endpoints were measured by ELISA. Overt cytotoxicity to cells in confluent adherent cultures (all systems other than the BT system) was assessed by measuring total protein levels using sulforhodamine B (SRB) staining in parallel cultures at the time of biomarker measurements, indicated as SRB endpoints. For proliferation assays for adherent cell types, individual cell types are cultured at sub-confluence and relative cell numbers quantified by SRB staining at time points optimized for each system (48 h: 3C and CASM3C systems; 72 h: BT and HDF3CGF systems; 96 h: SAg system). SRB was performed by staining cells with 0.1% SRB after fixation with 10% TCA and reading wells at 560 nm.Viability and proliferation of PBMC (T cells) was quantified by Alamar Blue reduction for the SAg and BT systems. For PBMC viability (referred to as PBMC Cytotoxicity within the assay endpoint names), cells were plated (75,000/well in a 96-well plate) and then chemical samples added for 1 h before addition of activators, SEB and TSST-1 (20 ng/mL final concentration each). Cells were incubated for 90 h. Then, Alamar Blue (20 uL/well) (Invitrogen, Cat DAL1100) was added for 6 h, and the plates were read with a fluorescence microplate reader at 546/580 nm (excitation/emission). For PBMC proliferation, cells were plated and activated as above but incubated for only 16 h prior to addition of Alamar Blue. Plates were read after 6 h.
For `Cc1cccc(N)c1N`, the outcome was inactive. Turning to `Cc1ccc(N=C=O)cc1N=C=O`, the result was inactive. As to `CO[C@@H]1[C@H](OC(=O)NC(=O)CCl)CC[C@]2(CO2)[C@H]1[C@@]1(C)O[C@@H]1CC=C(C)C`, the result was inactive. In the case of `O=[N+]([O-])c1ccc(Oc2ccc(Cl)cc2Cl)cc1`, the result was inactive.

For the molecule `Oc1ccccc1Cl`, the result was inactive. Regarding `CCCCCCCCn1sccc1=O`, the half-maximal activity concentration (AC50) was 20.8 µM (active). On to `CCCCCOC(=O)c1ccccc1C(=O)OCCCCC`, for which the AC50 is 32.4 µM (active). For `Nc1ccc(N=Nc2ccccc2)cc1`, the result was inactive. Turning to `CCOc1cccc(C2(N3CCN(c4ccccc4)CC3)CCC(C)CC2)c1` (stereo not given), the outcome was inactive. Regarding `O=C(Nc1ccccc1)c1ccccc1I`, the result was inactive. Regarding `O=C(Oc1ccc(Br)cc1)N1CCN2CCC1CC2`, the result was inactive. As to `O=[N+]([O-])C(Br)(CO)CO`, the AC50 is 30.6 µM (active). Regarding `O=P(OCCCl)(OCCCl)OCCCl`, the outcome was inactive. As for `[O-][Cl+]O`, the result was inactive.

For the molecule `COc1cc(C=O)cc2c1[C@H](COC(N)=O)[C@]1(OC(C)=O)ON2C[C@H]2[C@@H]1N2C(C)=O`, the half-maximal activity concentration (AC50) is 4.34 µM (active). For `c1ccc(NNc2ccccc2)cc1`, the result was inactive. Take `COP(=S)(OC)SCN1C(=O)c2ccccc2C1=O`: the result was inactive.

For the molecule `CCCCCCCCCCCCCN1CC(C)OC(C)C1` (stereo not given), the result was inactive. Take `CCN(CC)CCO`: the outcome was inactive. `ClC1=C(Cl)[C@]2(Cl)[C@H]3[C@H]([C@@H]4C=C[C@H]3C4)[C@@]1(Cl)C2(Cl)Cl`: the AC50 is 25.8 µM (active). For `ClC1=C(Cl)C2(Cl)C3C(Cl)C=CC3C1(Cl)C2(Cl)Cl` (stereo not given), the concentration at half-maximal activity (AC50) is 31.7 µM (active). For `CCC[CH2][Sn]([Cl])([CH2]CCC)[CH2]CCC`, the AC50 was 0.148 µM (active). `CN(C)C(=O)Nc1ccc(Cl)cc1`: the result was inactive. For the molecule `[Cl-].[Cl-].[Hg+2]`, the outcome was inactive.

On to `Nc1ccc(Cl)cc1N`, for which the result was inactive. Regarding `CC(O)CCO` (stereo not given), the outcome was inactive. In the case of `COC(=O)c1ccccc1N`, the result was inactive. Consider `c1ccc2c(c1)-c1cccc3cccc-2c13`, for which the concentration at half-maximal activity (AC50) was 29.5 µM (active). On to `c1ccc(N=Nc2ccccc2)cc1`, for which the result was inactive. With `OCCCBr`, the result was inactive. Turning to `Cc1ccc([N+](=O)[O-])cc1`, the result was inactive. As for `CC(C)N(Cc1ccccc1)C(=O)C(C)(C)C`, the outcome was inactive. Turning to `CCC(C)c1ccc(O)cc1` (stereo not given), the outcome was inactive. As to `O=C(O)C1C2CCC(O2)C1C(=O)O` (stereo not given), the AC50 is 25.6 µM (active). Consider `Clc1ccccc1Cl`, for which the result was inactive. Take `CC(C)(C)OOC(C)(C)CCC(C)(C)OOC(C)(C)C`: the outcome was inactive. In the case of `C[C@]12C=CC3=C4CCC(=O)C=C4CC[C@H]3[C@@H]1CC[C@@H]2O`, the AC50 was 7.24 µM (active). On to `CC(C)(O)c1cnn2c(-c3ccc(F)c(-c4c(F)cccc4C#N)c3)cnc2n1`, for which the result was inactive. With `Nc1ccc(Oc2ccc(N)cc2)cc1`, the result was inactive. The same measure, in the same setting: with `N#CC(Br)(Br)C(N)=O` the entry was “inactive”.

These data come from PubChem BioAssay (EPA / NIEHS).
